Data from PubChem BioAssay (NCATS).
Values without a mark were called inactive. Inconclusive results are not listed. Entries that show only a call come without a potency. The source made the active and inactive calls. Unless noted, calls follow the shape of the dose curve; as a rule, active = well fitted activation curve with a large enough effect in the main read-out, with a control signal flat (not every such curve was filed as active); inconclusive = small, poorly fitted or top-dose-only effect, or effect the other way, or a change in a side signal; inactive = flat fitted curve, though single readings scatter.

Tests used:
[1] = target: 3',5'-cyclic-AMP phosphodiesterase 4B (Homo sapiens) (UniProt Q07343); test: qHTS Assay for Inhibitors of PDE-IV (AID 607); conditions: HEK293 ACTOne CNG channel cells, membrane potential fluorescence; series mostly up to 22.9 µM
In short: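 The readout is membrane depolarisation from a cAMP-sensing CNG channel, detected with a potential dye at ex 535/em 590. Cells were HEK293-derived (endogenous PDE-IV) at 1000 cells/well, titrated up to 22.9 uM final.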

[2] = Cellular Toxicity (caspase-3) HepG2 (AID 654; active = well fitted curve in the direction sought with a large enough effect; an effect the other way counts as inactive or inconclusive;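 also: cells exposed to compound for 16 hours before reading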); conditions: HepG2 caspase-3 activation, luminescence; series mostly up to 92.2 µM
In short: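 qHTS, HepG2, 1500 cells/well, complete medium; cpd 16 h 37 °C; Caspase-Glo 3/7, 20 min RT; lum. Norm: DMSO vs 100 uM tamoxifen; AC50 Hill fit.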

[3] = Cellular Toxicity (caspase-3) Jurkat (AID 655; active = well fitted curve in the direction sought with a large enough effect; an effect the other way counts as inactive or inconclusive;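 also: cells exposed to compound for 16 h at 37 °C before reading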); conditions: Jurkat caspase-3 activation, luminescence; series mostly up to 92.2 µM
In short: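 Jurkat cells (5000/well) in complete medium were treated with compounds for 16 hr at 37 °C, then Caspase-Glo 3/7 luminescence was read after 20 min at room temperature. Data normalized to DMSO (basal) and 100 uM tamoxifen (100%); AC50 from Hill fit.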

[4] = Cellular Toxicity (caspase-3) HUV-EC-C (AID 656; active = well fitted curve in the direction sought with a large enough effect; an effect the other way counts as inactive or inconclusive); conditions: HUV-EC-C cells, caspase-3 activation (apoptosis), vehicle = 0, 100 µM tamoxifen = 100%; series mostly up to 92.2 µM
In short: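 HUV-EC-C endothelial cells, 1000/well, were pre-incubated 5 hr at 37°C, then exposed to compounds for 16 hr at 37°C. Caspase-Glo 3/7 luminescence was read after 20 min at room temperature. AC50 came from Hill fits, normalized to DMSO and 100 uM tamoxifen.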

[5] = Cellular Toxicity (caspase-3) SHSY5Y (AID 657; active = well fitted curve in the direction sought with a large enough effect; an effect the other way counts as inactive or inconclusive); conditions: SH-SY5Y caspase-3 activation, DMSO zero, 10 µM staurosporine = 100%; series mostly up to 91.7 µM
In short: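 SH-SY5Y human neuroblastoma cells (1500/well) were treated with compounds for 16 h at 37 °C, then Caspase-Glo 3/7 luminescence was read after 1 h at room temperature. Data normalized to DMSO and 10 uM staurosporine; AC50 from Hill fits.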

[6] = Cellular Toxicity (caspase-3) BJ (AID 658; active = well fitted curve in the direction sought with a large enough effect; an effect the other way counts as inactive or inconclusive); conditions: BJ fibroblasts, luminescence, normalized: DMSO 0%, staurosporine 100%; series mostly up to 91.7 µM
In short: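 Readout: Caspase-Glo 3/7 luminescence increase in BJ cells after 16 hr treatment at 37 °C. Staurosporine and tamoxifen served as positive controls; AC50 values came from Hill modelling of data normalized to DMSO and 10 uM staurosporine.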

[7] = Cellular Toxicity (caspase-3) MRC-5 (AID 659; active = well fitted curve in the direction sought with a large enough effect; an effect the other way counts as inactive or inconclusive); conditions: MRC-5 cells, luminescence, normalized: DMSO 0%, 10 µM staurosporine 100%; series mostly up to 91.7 µM
In short: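 Concentration-dependent caspase 3/7 activation is measured in human normal lung fibroblasts (MRC-5) following 16-hour treatment. AC50 values come from standard Hill-equation modeling of luminescence normalized to DMSO and 10 uM staurosporine.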

[8] = Cellular Toxicity (caspase-3) SK-N-SH (AID 661; active = well fitted curve in the direction sought with a large enough effect; an effect the other way counts as inactive or inconclusive); conditions: SK-N-SH caspase-3 activation, qHTS; series mostly up to 91.7 µM
In short: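 Caspase 3/7 activation is measured as a luminescence increase from aminoluciferin released by substrate cleavage in SK-N-SH cells after 16 hr compound treatment; values are AC50 from concentration-response curves.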

[9] = Cellular Toxicity (caspase-3) H-4-II-E (AID 663; active = well fitted curve in the direction sought with a large enough effect; an effect the other way counts as inactive or inconclusive;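 also: cells exposed to compound for 16 hr before readout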); conditions: H-4-II-E rat hepatoma, scaled: DMSO 0%, 100 µM tamoxifen 100%; at 92.2 µM (top of the series)
In short: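 Apoptosis induction is scored as increased luminescence from caspase 3/7 substrate cleavage in rat hepatoma H-4-II-E cells exposed to compound for 16 hr. Activity is scaled between DMSO and 100 uM tamoxifen.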

3',5'-cyclic-AMP phosphodiesterase 4B (Homo sapiens), sequence (Q07343 whole entry, looked up): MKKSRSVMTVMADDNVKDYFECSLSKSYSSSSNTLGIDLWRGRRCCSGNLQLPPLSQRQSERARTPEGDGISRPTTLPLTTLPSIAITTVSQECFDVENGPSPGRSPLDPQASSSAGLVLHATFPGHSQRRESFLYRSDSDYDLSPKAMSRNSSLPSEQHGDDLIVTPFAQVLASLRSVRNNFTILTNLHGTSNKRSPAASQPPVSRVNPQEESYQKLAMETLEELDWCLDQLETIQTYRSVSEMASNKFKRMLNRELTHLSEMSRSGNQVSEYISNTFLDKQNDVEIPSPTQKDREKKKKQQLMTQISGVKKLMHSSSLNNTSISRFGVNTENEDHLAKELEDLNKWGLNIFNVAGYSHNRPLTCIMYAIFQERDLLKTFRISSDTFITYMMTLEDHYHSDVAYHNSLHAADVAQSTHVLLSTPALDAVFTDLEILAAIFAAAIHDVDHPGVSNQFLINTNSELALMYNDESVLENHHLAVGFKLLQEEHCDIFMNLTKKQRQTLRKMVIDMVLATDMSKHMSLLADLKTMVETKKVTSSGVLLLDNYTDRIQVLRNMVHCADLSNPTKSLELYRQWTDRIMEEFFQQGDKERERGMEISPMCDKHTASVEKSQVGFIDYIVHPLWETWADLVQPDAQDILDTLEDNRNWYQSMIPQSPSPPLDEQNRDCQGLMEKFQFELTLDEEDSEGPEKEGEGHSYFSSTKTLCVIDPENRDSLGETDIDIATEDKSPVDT

With `O=Nc1ccc2oc(=O)ccc2c1` the outcome [1] was “inactive”.
For `CC(C)Cc1ccc([C@H](C)C(=O)O)cc1`, the outcome [1] was “inactive”.
In the case of `CCCN(CC1CC1)c1nc(C)nc(Nc2c(Cl)cc(Cl)cc2Cl)c1Cl`, the outcome [1] is reported as “inactive”.
In the case of `Cc1c(N)c(=O)n(-c2ccccc2)n1C`, the outcome [1] is reported as “inactive”.
With `NCCCS(=O)(=O)O` the outcome [1] was “inactive”.
With `N=c1ccn2c(n1)O[C@H]1[C@H](O)[C@@H](CO)O[C@H]12` the outcome [1] was “inactive”.
For `N=C(N)SCCc1ccc(CCSC(=N)N)cc1`, the outcome [1] was “inactive”.
In the case of `Ic1ccc(N2CCN(Cc3c[nH]c4ncccc34)CC2)cc1`, the outcome [1] is reported as “inactive”.
For `CN1[C@@H]2CC[C@H]1CC(OC(c1ccccc1)c1ccccc1)C2` (some centres undefined), the outcome [1] was “inactive”.
With `COC(=O)c1c(C)[nH]c(C)c1C(=O)c1ccccc1Cc1ccccc1` the outcome [1] was “inactive”.
With `N#C/C(=C\c1ccc(O)c(O)c1)C(=O)NCc1ccccc1` the outcome [1] was “inactive”.
With `NCCNC(=O)c1ncsc1-c1cccc(F)c1` the outcome [1] was “inactive”.
In the case of `Nc1cc(-c2ccncc2)c[nH]c1=O`, the outcome [1] is reported as “inactive”.
In the case of `CCCn1c(=O)c2[nH]c(-c3ccc(OCC(=O)NCCN)cc3)nc2n(CCC)c1=O`, the outcome [1] is reported as “inactive”.
For `O=c1[nH]c2cc(C(F)(F)F)ccc2n1-c1cc(C(F)(F)F)ccc1O`, the outcome [1] was “inactive”.
For `O=C(O)c1cc(=O)c2ccccc2[nH]1`, the outcome [1] was “inactive”.
In the case of `NC(=O)C(=O)O`, the outcome [1] is reported as “inactive”.
In the case of `Cc1ccc(O)c(N=Nc2ccccc2)n1`, the outcome [1] is reported as “inactive”.
For `COc1ccccc1N1CCN(CCCCNS(=O)(=O)c2cccc3c(N(C)C)cccc23)CC1`, the outcome [1] was “inactive”.
For `Cc1cc(NC(=O)Nc2ccc3c(ccn3C)c2)sn1`, the outcome [1] was “inactive”.
In the case of `CCCCN1CCC(n2c(=O)[nH]c3ccccc32)CC1`, the outcome [1] is reported as “inactive”.
In the case of `C[N+]1(C)CCC(OC(=O)C(c2ccccc2)c2ccccc2)CC1`, the outcome [1] is reported as “inactive”.
In the case of `Cn1c(=O)c2[nH]c(-c3ccccc3)nc2n(C)c1=O`, the outcome [1] is reported as “inactive”.
For `O=c1[nH]c2cc(Cl)c(Cl)cc2[nH]c1=O`, the outcome [1] was “inactive”.
For `N#C/C(=C\c1ccc(O)c(O)c1)C(=O)NCCCc1ccccc1`, the outcome [1] was “inactive”.
In the case of `O=C(O)c1cc(=O)c2c(Cl)cc(Cl)cc2[nH]1`, the outcome [1] is reported as “inactive”.
For `CC(C)NC[C@H](O)COc1cccc2[nH]ccc12`, the outcome [1] was “inactive”.
With `COc1cc2c(CCNC(C)=O)c[nH]c2cc1Cl` the outcome [1] was “inactive”.
In the case of `N#C/C(=C\c1c[nH]c2ccccc12)C(=O)c1ccc(O)c(O)c1`, the outcome [1] is reported as “inactive”.
In the case of `NC[C@@H]1O[C@H](C23CC4CC(CC(C4)C2)C3)Cc2c1ccc(O)c2O`, the outcome [1] is reported as “inactive”.
In the case of `CN(C)C(N)=NCCC[C@H](N)C(=O)O`, the outcome [1] is reported as “inactive”.
For `Cc1ccc(C(=O)c2ccc(CC(=O)O)n2C)cc1`, the outcome [1] was “inactive”.
In the case of `COc1cccc(C(=O)NCCN2CCN(c3ccc(Cl)cc3)CC2)c1`, the outcome [1] is reported as “inactive”.
With `N.N.O=C(O)C1(C(=O)O)CCC1.[Pt]` the outcome [1] was “inactive”.
In the case of `O=C(O)Cc1ccc(-c2ccccc2)cc1`, the outcome [1] is reported as “inactive”.
In the case of `NCCSSCCN`, the outcome [1] is reported as “inactive”.
For `O=C(O)c1cc(O)c(O)c(O)c1`, the Potency [2] was “inactive”, the Potency [3] was “inactive” and the outcome [4] was “inactive”. The outcome [5] was “inactive”, the outcome [6] was “inactive” and the outcome [7] was “inactive”. The Potency [8] was “inactive” and the caspase-3 activation [9] was -0.904%.
With `O=C(Nc1ccccc1)c1cc([N+](=O)[O-])ccc1Cl` the outcome [1] was “inactive”.
In the case of `NCCCCC(=O)O`, the outcome [1] is reported as “inactive”.
With `O=c1cc(-c2ccccc2)oc2ccccc12` the Potency [2] was “inactive”, the Potency [3] was “inactive” and the outcome [4] was “inactive”. The outcome [5] was “inactive”, the outcome [6] was “inactive” and the outcome [7] was “inactive”. The Potency [8] was “inactive” and the caspase-3 activation [9] was -0.716%.
In the case of `CC(C)(C=O)Cc1cc(C(C)(C)C)c(O)c(C(C)(C)C)c1`, the outcome [1] is reported as “inactive”.
For `O=S(=O)(c1cccc2c(I)cccc12)N1CCCNCC1`, the outcome [1] was “inactive”.
For `O=C(O)CC[C@@H](C(=O)O)N1C(=O)c2ccccc2C1=O`, the outcome [1] was “inactive”.
With `COc1ccccc1CNCCCCCCNCCCCCCCCNCCCCCCNCc1ccccc1OC` the outcome [1] was “inactive”.
For `Oc1cc2c(cc1O)CN(C(=S)NCCc1ccc(Cl)cc1)CCC2`, the outcome [1] was “inactive”.
With `CC(C)NCC(O)COc1cccc2ccccc12` (centres undefined) the Potency [2] was “inactive”, the Potency [3] was “inactive” and the outcome [4] was “inactive”. The outcome [5] was “inactive”, the outcome [6] was “inactive” and the outcome [7] was “inactive”. The Potency [8] was “inactive” and the caspase-3 activation [9] was 12.6%.
With `O=C(c1cc(O)c(O)c([N+](=O)[O-])c1)c1ccccc1F` the outcome [1] was “inactive”.
In the case of `CC1(C)CCC=[N+]1[O-]`, the outcome [1] is reported as “inactive”.
In the case of `N[C@H](CCCP(=O)(O)O)C(=O)O`, the outcome [1] is reported as “inactive”.
For `COc1cc(OC)c(/C=C2/C(=O)Nc3ccccc32)c(OC)c1`, the outcome [1] was “inactive”.
With `O=c1[nH]c2cc([N+](=O)[O-])c([N+](=O)[O-])cc2[nH]c1=O` the outcome [1] was “inactive”.
With `CCCCCCCC/C=C\CCCCCCCC(=O)NCCO` the outcome [1] was “inactive”.
With `Cn1cc(C2=C(c3ccc(Cl)cc3Cl)C(=O)NC2=O)c2ccccc21` the outcome [1] was “inactive”.
